From PubChem BioAssay (EPA / NIEHS) come the findings set out here.

The structures appear in SMILES notation. Active and inactive are the calls of the source. How the source made its calls: active means hit-call score of the fitted dose curve at least 0.9, where 1 is the maximum; inactive means score below 0.9.

The first experiment in a line: ATG_RORE_CIS: Attagene CIS-FACTORIAL HepG2 Assay for human RAR-related Orphan Receptor Element (RORE) (AID 2282959). The conditions noted are these: HepG2 Attagene cis-factorial RORE reporter, mRNA; actives raise or lower the signal. The procedure, abridged:
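Fluorescence intensity of reporter-specific cDNA fragments, separated by capillary electrophoresis, gives the signal. Source: HepG2 liver cells transiently transfected with cis-element reporters and exposed 24 h; DMSO-normalized bidirectional fit.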
With `O=P(O)(O)OCCC(F)(F)C(F)(F)C(F)(F)C(F)(F)C(F)(F)C(F)(F)F`, the result was inactive.

Turning to `CC(=O)Nc1ccc(N=Nc2cc(C)ccc2O)cc1`, the result was inactive.

In the case of `CCCCCCC(C)OC(=O)CCCCC(=O)OC(C)CCCCCC` (centres undefined), the call was inactive.

Consider `FC(F)(F)C(F)(F)C(F)(F)C(F)(F)C(F)(F)C(F)(F)C(F)(F)C(F)(F)CCS`, for which the result was inactive.

For the compound `FC(F)(Br)C(F)(F)C(F)(F)C(F)(F)C(F)(F)C(F)(F)Br`, the call was inactive.

For `COC(=O)CCC(F)(F)C(F)(F)C(F)(F)C(F)(F)F`, the compound was classed as inactive.

For `FC(F)(F)C(F)(F)C(F)(F)N(C(F)(F)C(F)(F)C(F)(F)F)C(F)(F)C(F)(F)C(F)(F)F`, the compound was classed as inactive.

On to `FC(F)(F)C(F)(F)C(F)(F)C(F)(F)C(F)(F)C(F)(F)C(F)(F)C(F)(F)F`, for which the compound was classed as inactive.

In the case of `CCCCCCCCC(F)(F)C(F)(F)C(F)(F)C(F)(F)C(F)(F)C(F)(F)F`, the result was inactive.

As for `FC(F)(F)C(F)(F)CNCC(F)(F)C(F)(F)F`, the compound was classed as inactive.

For `CC/C=C\CCOC(=O)c1ccccc1`, the outcome was inactive.

Take `O=S(=O)(OCCOC(F)(F)F)C(F)(F)F`: the result was inactive.

Consider `Cc1cccc(N(C)C)c1`, for which the compound was called inactive.

Regarding `O=C(O)C(F)(OC(F)(F)C(F)(OC(F)(F)C(F)(OC(F)(F)C(F)(F)C(F)(F)F)C(F)(F)F)C(F)(F)F)C(F)(F)F` (centres undefined), the compound was called inactive.

Turning to `C=C(C)C(=O)OCC(F)(F)C(F)(F)C(F)(F)F`, the call was inactive.

In the case of `Nc1ccc([N+](=O)[O-])cc1O`, the result was inactive.

Turning to `OCC(F)(F)C(F)(F)C(F)(F)C(F)F`, the call was inactive.

As to `CC(CCl)OP(=O)(OC(C)CCl)OC(C)CCl` (centres undefined), the call was inactive.

Consider `CC(C)OC(=O)c1ccccc1C(=O)OC(C)C`, for which the result was inactive.

`FC(F)(F)C(F)(F)C(F)(F)C(F)(F)C(F)(F)C(F)(F)CC1CO1` (centres undefined): the result was inactive.

Another experiment can be described thus: ATG_Sox_CIS: Attagene CIS-FACTORIAL HepG2 Assay for human SRY-box transcription factor (SOX) (AID 2282960). The conditions noted are these: HepG2 Attagene cis-factorial SOX reporter, mRNA; actives raise or lower the signal. The method in brief:
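After 24 h of chemical treatment, transfected HepG2 reporter cells are lysed for total RNA. Transcript levels come from RT-PCR with labelled primer extension and capillary electrophoresis, analysed bidirectionally versus DMSO.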
`O=P(O)(O)OCCC(F)(F)C(F)(F)C(F)(F)C(F)(F)C(F)(F)C(F)(F)F`: the outcome was inactive.

Consider `CC(=O)Nc1ccc(N=Nc2cc(C)ccc2O)cc1`, for which the compound was classed as inactive.

With `CCCCCCC(C)OC(=O)CCCCC(=O)OC(C)CCCCCC` (centres undefined), the result was inactive.

Turning to `FC(F)(F)C(F)(F)C(F)(F)C(F)(F)C(F)(F)C(F)(F)C(F)(F)C(F)(F)CCS`, the compound was called inactive.

In the case of `FC(F)(Br)C(F)(F)C(F)(F)C(F)(F)C(F)(F)C(F)(F)Br`, the result was inactive.

With `OCC(F)(F)C(F)(F)C(F)(F)C(F)(F)C(F)(F)C(F)F`, the outcome was inactive.

With `COC(=O)CCC(F)(F)C(F)(F)C(F)(F)C(F)(F)F`, the call was inactive.

Turning to `FC(F)(F)C(F)(F)C(F)(F)C(F)(F)C(F)(F)C(F)(F)C(F)(F)C(F)(F)F`, the call was inactive.

`CCO[Si](CCC(F)(F)C(F)(F)C(F)(F)C(F)(F)C(F)(F)C(F)(F)F)(OCC)OCC`: the compound was called inactive.

As for `CCCCCCCCC(F)(F)C(F)(F)C(F)(F)C(F)(F)C(F)(F)C(F)(F)F`, the call was inactive.

Regarding `CC/C=C\CCOC(=O)c1ccccc1`, the outcome was inactive.

As for `O=S(=O)(OCCOC(F)(F)F)C(F)(F)F`, the compound was classed as inactive.

On to `O=S(=O)(O)c1ccc2ccccc2c1`, for which the outcome was inactive.

Take `FC(F)(F)C(F)(F)C(F)(F)CI`: the call was inactive.

With `O=C(O)C(F)(OC(F)(F)C(F)(OC(F)(F)C(F)(OC(F)(F)C(F)(F)C(F)(F)F)C(F)(F)F)C(F)(F)F)C(F)(F)F` (centres undefined), the compound was called inactive.

Consider `Nc1ccc(Oc2cccc(Oc3ccc(N)cc3)c2)cc1`, for which the compound was classed as inactive.

Consider `FC(F)(F)C(F)(F)C(F)(F)C(F)(F)C(F)(F)C(F)(F)CCS`, for which the call was inactive.

In the case of `COC(OC(C)=O)c1ccccc1` (centres undefined), the compound was called inactive.

Consider `FC(F)(F)C(F)(F)C(F)(F)C(F)(F)C(F)(F)CCI`, for which the call was inactive.

For the compound `Nc1ccc([N+](=O)[O-])cc1O`, the outcome was inactive.

As to `C#C[C@]1(O)CC[C@H]2[C@@H]3CCc4cc(OC)ccc4[C@H]3CC[C@@]21C`, the call was inactive.

For `CC(C)=CCCC(C)CCOC(=O)C(C)C` (centres undefined), the result was inactive.

On to `CC(CCl)OP(=O)(OC(C)CCl)OC(C)CCl` (centres undefined), for which the compound was called inactive.

Regarding `CC(C)OC(=O)c1ccccc1C(=O)OC(C)C`, the call was inactive.
